One sequence from paper PMC7862700, “An all-to-all approach to the identification of sequence-specific readers for epigenetic DNA modifications on cytosine” can be followed below.

Assay in all cases: DAPPL (digital affinity profiling via proximity ligation, sequencing); 10 mM Tris-HCl pH 7.5, 50 mM NaCl, 1 mM DTT, 4% glycerol, room temperature, 30 min; GST-TFs on glutathione beads, 16-mer random dsDNA library, 0.1% formaldehyde crosslink after washing; high values mean tight binding
The target in one test is T1, FEV (Homo sapiens, UniProt Q99581 1-238).
T1 sequence: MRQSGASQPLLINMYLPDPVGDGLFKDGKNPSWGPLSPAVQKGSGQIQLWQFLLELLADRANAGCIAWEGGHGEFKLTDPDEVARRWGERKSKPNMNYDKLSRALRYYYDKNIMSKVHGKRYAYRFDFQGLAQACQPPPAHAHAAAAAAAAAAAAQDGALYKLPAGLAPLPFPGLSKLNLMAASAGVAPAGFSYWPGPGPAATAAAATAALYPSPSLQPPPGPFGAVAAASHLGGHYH
The following applies: protein: recombinant; tags: N-terminal GST; dsDNA, one strand shown. Put shortly: (§1)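 In yeast, human transcription factors were expressed with a GST fusion, then pulled down on glutathione beads and given DNA barcodes. Pooled with a tag-only sample, they were exposed to 200 nmole of a 16-mer random double-stranded DNA library (Tris/NaCl/DTT/glycerol buffer, room temperature, 30 min), washed, crosslinked with 0.1% formaldehyde, proximity-ligated using BsaI/T4 ligase for 1 h at 37 °C, PCR-amplified and read on an Illumina NextSeq500. Each hexamer's frequency of reads for a factor, divided by the matching frequency for the tag-only sample, gives the binding signal.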

Another test concerns the target ETV5 (Homo sapiens, UniProt P41161 1-510). The following applies: protein: recombinant; tags: N-terminal GST; dsDNA, one strand shown. Put shortly: as §1
Another test concerns the target HSF1 (Homo sapiens, UniProt Q00613 1-529). The following applies: protein: recombinant; tags: N-terminal GST; chain copies: 3; dsDNA, one strand shown. The essentials:
as §1

For another test, the target named is T2, SPIC (Homo sapiens, UniProt Q8N5J4 1-248).
T2 sequence: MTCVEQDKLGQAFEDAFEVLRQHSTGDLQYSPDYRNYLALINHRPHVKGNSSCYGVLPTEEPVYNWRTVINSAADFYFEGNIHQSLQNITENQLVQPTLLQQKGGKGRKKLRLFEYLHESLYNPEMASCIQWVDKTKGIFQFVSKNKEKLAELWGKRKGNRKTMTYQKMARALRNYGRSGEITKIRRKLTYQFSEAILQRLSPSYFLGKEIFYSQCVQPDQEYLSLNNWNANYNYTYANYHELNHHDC
The following applies: protein: recombinant; tags: N-terminal GST; dsDNA, one strand shown. Put shortly:
as §1

A further test has as its target ELF4 (Homo sapiens, UniProt Q99607 1-663). The following applies: protein: recombinant; tags: N-terminal GST; dsDNA, one strand shown. The essentials:
as §1

The target of a further test is T3, ELK4 (Homo sapiens, UniProt P28324-2 1-405).
T3 sequence: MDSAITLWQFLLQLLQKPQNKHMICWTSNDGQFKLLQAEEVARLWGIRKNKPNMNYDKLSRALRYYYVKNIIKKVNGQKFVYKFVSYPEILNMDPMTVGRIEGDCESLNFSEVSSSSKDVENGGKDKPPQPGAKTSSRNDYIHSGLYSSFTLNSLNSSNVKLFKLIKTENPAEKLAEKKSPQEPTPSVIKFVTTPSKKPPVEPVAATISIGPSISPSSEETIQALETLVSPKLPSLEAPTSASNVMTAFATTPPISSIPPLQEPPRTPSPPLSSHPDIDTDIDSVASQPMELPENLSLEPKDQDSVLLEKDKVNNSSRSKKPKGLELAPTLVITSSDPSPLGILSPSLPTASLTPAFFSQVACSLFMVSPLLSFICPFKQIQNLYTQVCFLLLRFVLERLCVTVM
The following applies: protein: recombinant; tags: N-terminal GST; dsDNA, one strand shown. The essentials:
as §1

Another test concerns the target T4, ETV2 (Homo sapiens, UniProt O00321 1-342).
T4 sequence: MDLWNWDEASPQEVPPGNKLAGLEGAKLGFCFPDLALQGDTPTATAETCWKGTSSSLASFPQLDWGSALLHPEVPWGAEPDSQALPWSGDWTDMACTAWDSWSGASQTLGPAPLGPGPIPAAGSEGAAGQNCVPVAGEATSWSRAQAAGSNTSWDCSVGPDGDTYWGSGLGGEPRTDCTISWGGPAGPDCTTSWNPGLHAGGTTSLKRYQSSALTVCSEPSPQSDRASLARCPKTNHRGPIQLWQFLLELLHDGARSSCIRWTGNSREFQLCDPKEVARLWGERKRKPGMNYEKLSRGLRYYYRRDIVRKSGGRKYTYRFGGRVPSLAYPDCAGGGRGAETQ
The following applies: protein: recombinant; tags: N-terminal GST; dsDNA, one strand shown. The essentials:
as §1

The target of the next test is T5, ELF3 (Homo sapiens, UniProt P78545 1-371).
T5 sequence: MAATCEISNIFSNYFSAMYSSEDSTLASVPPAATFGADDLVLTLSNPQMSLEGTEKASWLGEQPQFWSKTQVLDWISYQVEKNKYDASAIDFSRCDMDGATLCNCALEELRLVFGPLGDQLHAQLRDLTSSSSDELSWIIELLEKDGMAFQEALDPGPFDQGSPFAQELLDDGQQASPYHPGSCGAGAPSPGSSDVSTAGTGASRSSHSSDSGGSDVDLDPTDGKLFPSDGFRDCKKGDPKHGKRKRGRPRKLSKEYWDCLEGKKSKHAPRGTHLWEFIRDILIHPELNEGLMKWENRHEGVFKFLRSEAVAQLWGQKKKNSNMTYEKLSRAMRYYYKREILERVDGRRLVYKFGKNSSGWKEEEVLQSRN
The following applies: protein: recombinant; tags: N-terminal GST; dsDNA, one strand shown. Put shortly: as §1

A further test addresses CRX (Homo sapiens, UniProt O43186 1-299). The following applies: protein: recombinant; tags: N-terminal GST; dsDNA, one strand shown. The essentials:
as §1

The target of a further test is ETV1 (Homo sapiens, UniProt P50549 1-477). The following applies: protein: recombinant; tags: N-terminal GST; dsDNA, one strand shown. The essentials:
as §1

Another test deals with T6, ERF (Homo sapiens, UniProt P50548 1-548).
T6 sequence: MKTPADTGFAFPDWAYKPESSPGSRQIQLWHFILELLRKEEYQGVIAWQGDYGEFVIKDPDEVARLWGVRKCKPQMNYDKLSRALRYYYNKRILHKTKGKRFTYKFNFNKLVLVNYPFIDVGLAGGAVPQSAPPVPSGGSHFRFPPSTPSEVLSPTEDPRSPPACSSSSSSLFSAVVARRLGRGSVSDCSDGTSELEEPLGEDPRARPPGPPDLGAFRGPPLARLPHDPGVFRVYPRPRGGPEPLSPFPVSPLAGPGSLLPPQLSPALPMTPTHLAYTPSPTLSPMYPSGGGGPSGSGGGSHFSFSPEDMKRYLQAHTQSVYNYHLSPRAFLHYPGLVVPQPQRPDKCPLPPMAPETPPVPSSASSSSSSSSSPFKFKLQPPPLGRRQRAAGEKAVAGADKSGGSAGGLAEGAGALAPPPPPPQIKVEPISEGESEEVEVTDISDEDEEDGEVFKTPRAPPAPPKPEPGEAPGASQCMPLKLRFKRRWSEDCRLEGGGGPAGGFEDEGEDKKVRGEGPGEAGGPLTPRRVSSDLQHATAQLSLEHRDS
The following applies: protein: recombinant; tags: N-terminal GST; dsDNA, one strand shown. Put shortly: as §1

The target in another test is T7, ETV3L (Homo sapiens, UniProt Q6ZN32 1-361).
T7 sequence: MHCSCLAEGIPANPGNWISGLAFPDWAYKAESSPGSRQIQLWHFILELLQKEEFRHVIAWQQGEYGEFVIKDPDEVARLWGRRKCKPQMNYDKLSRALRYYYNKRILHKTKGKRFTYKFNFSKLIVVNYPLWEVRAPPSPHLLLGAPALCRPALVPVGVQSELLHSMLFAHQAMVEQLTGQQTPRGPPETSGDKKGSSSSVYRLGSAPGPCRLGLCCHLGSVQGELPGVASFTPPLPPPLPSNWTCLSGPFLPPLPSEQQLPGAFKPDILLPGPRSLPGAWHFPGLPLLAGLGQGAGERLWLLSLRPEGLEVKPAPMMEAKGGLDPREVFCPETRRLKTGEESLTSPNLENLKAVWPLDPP
The following applies: protein: recombinant; tags: N-terminal GST; dsDNA, one strand shown. Put shortly:
as §1

The target of a further test is T8, ETS2 (Homo sapiens, UniProt P15036 1-469).
T8 sequence: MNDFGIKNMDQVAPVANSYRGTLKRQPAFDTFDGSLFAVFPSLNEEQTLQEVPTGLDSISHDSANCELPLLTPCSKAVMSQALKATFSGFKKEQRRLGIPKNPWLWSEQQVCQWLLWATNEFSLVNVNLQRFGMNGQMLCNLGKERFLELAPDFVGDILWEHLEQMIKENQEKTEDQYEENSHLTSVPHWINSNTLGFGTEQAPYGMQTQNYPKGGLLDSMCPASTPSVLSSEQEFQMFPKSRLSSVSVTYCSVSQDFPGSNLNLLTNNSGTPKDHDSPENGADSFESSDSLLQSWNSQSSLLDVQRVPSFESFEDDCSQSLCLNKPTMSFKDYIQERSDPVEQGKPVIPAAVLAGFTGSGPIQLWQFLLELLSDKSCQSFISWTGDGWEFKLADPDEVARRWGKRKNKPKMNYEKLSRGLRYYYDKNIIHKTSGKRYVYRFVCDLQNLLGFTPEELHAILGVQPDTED
The following applies: protein: recombinant; tags: N-terminal GST; dsDNA, one strand shown. The essentials: as §1

The target of a further test is T9, SPDEF (Homo sapiens, UniProt O95238 1-335).
T9 sequence: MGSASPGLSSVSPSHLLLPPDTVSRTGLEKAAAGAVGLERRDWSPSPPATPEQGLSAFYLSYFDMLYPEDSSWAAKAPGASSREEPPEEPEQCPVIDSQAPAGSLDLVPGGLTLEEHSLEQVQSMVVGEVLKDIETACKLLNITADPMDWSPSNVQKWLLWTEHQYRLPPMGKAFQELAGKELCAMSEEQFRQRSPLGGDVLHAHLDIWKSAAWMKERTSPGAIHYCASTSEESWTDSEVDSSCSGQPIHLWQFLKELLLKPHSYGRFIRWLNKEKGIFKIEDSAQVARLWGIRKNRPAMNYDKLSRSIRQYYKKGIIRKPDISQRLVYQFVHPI
The following applies: protein: recombinant; tags: N-terminal GST; dsDNA, one strand shown. The essentials: as §1

Another test concerns the target T10, ETV7 (Homo sapiens, UniProt Q9Y603 1-341).
T10 sequence: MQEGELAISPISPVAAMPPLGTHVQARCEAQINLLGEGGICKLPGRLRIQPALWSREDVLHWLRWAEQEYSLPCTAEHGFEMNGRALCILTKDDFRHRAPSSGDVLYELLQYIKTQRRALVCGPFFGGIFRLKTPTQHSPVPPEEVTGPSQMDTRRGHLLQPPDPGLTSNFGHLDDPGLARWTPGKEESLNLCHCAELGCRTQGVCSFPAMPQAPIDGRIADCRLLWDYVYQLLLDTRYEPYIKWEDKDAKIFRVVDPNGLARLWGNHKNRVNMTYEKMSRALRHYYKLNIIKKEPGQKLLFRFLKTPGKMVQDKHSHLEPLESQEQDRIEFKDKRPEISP
The following applies: protein: recombinant; tags: N-terminal GST; dsDNA, one strand shown. The essentials: as §1

The next test concerns the target T11, ELF5 (Homo sapiens, UniProt Q9UKW6-2 1-255).
T11 sequence: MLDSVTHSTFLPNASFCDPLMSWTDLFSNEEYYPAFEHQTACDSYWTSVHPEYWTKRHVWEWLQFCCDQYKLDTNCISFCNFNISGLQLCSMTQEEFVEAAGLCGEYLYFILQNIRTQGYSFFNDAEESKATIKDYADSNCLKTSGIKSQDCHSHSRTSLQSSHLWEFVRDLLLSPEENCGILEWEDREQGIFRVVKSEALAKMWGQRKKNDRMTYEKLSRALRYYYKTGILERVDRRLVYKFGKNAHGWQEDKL
The following applies: protein: recombinant; tags: N-terminal GST; dsDNA, one strand shown. The essentials: as §1

The target in the next test is T12, ETV3 (Homo sapiens, UniProt P41162-2 1-143).
T12 sequence: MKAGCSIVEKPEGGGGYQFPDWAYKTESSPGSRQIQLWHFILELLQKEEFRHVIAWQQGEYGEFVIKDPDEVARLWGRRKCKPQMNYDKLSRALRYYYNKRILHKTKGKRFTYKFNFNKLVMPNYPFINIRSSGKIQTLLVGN
The following applies: protein: recombinant; tags: N-terminal GST; dsDNA, one strand shown. Put shortly: as §1

In another test the target is ETV6 (Homo sapiens, UniProt P41212 1-452). The following applies: protein: recombinant; tags: N-terminal GST; dsDNA, one strand shown. Put shortly: as §1
Chain of ETV6 (P41212 whole entry): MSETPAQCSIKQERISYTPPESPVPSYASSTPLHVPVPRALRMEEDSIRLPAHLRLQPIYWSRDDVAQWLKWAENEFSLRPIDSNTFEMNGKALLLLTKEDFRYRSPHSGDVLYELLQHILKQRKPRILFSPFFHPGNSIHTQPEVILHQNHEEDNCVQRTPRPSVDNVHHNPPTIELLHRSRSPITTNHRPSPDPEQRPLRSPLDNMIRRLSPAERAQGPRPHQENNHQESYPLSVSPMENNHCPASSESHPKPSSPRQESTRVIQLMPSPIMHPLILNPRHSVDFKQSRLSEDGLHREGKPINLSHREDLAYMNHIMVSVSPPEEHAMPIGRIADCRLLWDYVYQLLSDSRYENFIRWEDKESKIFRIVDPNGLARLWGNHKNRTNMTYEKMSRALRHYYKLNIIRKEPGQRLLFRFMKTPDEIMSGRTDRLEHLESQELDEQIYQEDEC

Chain of ELF4 (Q99607 whole entry): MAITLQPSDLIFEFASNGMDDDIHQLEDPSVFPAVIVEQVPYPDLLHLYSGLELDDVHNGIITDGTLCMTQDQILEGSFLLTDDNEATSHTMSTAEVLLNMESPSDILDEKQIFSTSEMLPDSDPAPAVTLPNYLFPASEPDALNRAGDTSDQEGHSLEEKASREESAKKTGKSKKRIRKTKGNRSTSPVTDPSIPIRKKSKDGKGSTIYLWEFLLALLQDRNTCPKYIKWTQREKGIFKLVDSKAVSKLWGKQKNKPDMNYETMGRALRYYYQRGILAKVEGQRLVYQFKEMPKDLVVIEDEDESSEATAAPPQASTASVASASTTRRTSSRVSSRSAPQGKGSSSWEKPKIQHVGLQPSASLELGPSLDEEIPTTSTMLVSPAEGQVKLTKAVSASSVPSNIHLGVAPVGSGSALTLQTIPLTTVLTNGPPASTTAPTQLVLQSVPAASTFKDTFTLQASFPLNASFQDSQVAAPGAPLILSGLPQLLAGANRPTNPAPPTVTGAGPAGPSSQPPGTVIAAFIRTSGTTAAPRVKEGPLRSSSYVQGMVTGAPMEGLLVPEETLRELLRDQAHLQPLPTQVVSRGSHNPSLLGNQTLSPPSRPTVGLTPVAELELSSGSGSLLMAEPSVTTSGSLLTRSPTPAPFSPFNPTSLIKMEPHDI
Chain of CRX (O43186 whole entry): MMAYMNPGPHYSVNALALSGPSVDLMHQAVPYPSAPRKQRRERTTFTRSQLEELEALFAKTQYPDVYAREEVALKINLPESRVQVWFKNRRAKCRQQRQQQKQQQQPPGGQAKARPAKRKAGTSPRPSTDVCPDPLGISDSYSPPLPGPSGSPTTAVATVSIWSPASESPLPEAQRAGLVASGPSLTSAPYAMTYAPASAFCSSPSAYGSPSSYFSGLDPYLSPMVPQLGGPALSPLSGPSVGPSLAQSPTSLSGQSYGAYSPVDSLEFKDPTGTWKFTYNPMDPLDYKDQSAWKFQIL
Chain of HSF1 (Q00613 whole entry): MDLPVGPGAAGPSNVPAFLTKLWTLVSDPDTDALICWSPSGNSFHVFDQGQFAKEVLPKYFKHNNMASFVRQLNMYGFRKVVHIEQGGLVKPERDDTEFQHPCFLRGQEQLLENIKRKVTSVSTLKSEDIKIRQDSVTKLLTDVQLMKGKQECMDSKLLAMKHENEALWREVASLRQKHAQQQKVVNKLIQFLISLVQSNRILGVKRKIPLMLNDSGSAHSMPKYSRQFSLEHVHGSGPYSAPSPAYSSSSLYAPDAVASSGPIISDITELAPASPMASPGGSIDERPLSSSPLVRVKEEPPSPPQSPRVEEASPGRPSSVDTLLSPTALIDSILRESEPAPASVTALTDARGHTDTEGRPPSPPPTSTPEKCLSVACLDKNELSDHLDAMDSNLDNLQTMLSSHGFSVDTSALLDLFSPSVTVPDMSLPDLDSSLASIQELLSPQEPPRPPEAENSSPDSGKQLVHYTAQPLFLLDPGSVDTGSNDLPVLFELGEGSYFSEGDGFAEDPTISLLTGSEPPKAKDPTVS
Chain of ETV5 (P41161 whole entry): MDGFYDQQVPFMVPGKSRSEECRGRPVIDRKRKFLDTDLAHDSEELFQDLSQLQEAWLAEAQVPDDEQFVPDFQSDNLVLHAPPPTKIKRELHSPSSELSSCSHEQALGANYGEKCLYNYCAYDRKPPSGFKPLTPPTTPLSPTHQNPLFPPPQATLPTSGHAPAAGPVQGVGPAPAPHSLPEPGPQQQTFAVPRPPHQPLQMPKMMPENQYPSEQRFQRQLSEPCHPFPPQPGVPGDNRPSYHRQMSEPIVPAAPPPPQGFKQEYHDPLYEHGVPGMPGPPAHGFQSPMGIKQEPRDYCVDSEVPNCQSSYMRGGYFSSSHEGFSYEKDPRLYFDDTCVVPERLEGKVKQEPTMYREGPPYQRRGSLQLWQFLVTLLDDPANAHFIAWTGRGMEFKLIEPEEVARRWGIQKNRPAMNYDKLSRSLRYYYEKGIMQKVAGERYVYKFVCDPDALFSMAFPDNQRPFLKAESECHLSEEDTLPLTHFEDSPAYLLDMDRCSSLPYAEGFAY
Chain of ETV1 (P50549 whole entry): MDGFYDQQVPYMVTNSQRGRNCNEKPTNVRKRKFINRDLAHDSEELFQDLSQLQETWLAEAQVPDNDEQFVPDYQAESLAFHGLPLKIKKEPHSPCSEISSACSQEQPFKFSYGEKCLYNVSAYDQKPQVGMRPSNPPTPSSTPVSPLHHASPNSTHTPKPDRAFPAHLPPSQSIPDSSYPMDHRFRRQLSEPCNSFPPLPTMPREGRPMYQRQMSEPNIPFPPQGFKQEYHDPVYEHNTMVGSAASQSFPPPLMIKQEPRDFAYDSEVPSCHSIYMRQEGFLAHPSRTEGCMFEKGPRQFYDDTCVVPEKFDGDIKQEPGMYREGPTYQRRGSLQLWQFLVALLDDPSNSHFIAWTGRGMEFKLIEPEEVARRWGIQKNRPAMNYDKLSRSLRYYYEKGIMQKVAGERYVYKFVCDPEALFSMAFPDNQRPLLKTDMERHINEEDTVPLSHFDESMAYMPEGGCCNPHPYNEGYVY

Consider GATGGC, for which the binding signal in the test with FEV is 1.33 fold enrichment (6-mer frequency, TF over GST control); with ETV5, 1.26 fold enrichment (6-mer frequency, TF over GST control); in the test with HSF1, 1.1 fold enrichment (6-mer frequency, TF over GST control); in the test with SPIC, 1.45 fold enrichment (6-mer frequency, TF over GST control); with ELF4, 1.4 fold enrichment (6-mer frequency, TF over GST control); with ELK4, 1.3 fold enrichment (6-mer frequency, TF over GST control). The binding signal with ETV2 was 1.21 fold enrichment (6-mer frequency, TF over GST control); with ELF3, 1.47 fold enrichment (6-mer frequency, TF over GST control); with CRX, 1.11 fold enrichment (6-mer frequency, TF over GST control); with ETV1, 1.31 fold enrichment (6-mer frequency, TF over GST control); with ERF, 1.4 fold enrichment (6-mer frequency, TF over GST control); with ETV3L it was 1.3 fold enrichment (6-mer frequency, TF over GST control). Also, the binding signal in the test with ETS2 is 1.27 fold enrichment (6-mer frequency, TF over GST control); in the test with SPDEF it was 1.29 fold enrichment (6-mer frequency, TF over GST control); with ETV7, 1.26 fold enrichment (6-mer frequency, TF over GST control); with ELF5, 1.3 fold enrichment (6-mer frequency, TF over GST control); with ETV3, 1.3 fold enrichment (6-mer frequency, TF over GST control); with ETV6 it was 1.31 fold enrichment (6-mer frequency, TF over GST control).
